# Assay outcomes as filed in PubChem BioAssay.
# Compounds with a hit are over-represented: about 1.6% of the library has one in this group of screens.
# DSG3 Ab inh = human desmoglein-3 autoantibody binding inhibition; P32926; DSG3-coupled beads, scFv-anti-DSG3-GFP binding, flow cytometry; active compounds read low; binding (percent of control), % at 10 µM; 310,000 tested, 0.48% active;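 active = binding more than 3 SD below its plate's average and above zero; inconclusive = below that plate limit but binding exactly zero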;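 also: hits lower antibody fragment binding to DSG3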
# GRK2 aptamer HTS = human GRK2 inhibition via aptamer displacement. P25098. bead flow cytometry, FAM-aptamer displacement from GRK2. inhibition of aptamer binding, % at 10 µM. 330,000 tested, 0.59% active;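 active = inhibition of aptamer binding above 40%, roughly 3 SD of noise, on plates passing a quality check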;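 also: median bead fluorescence of bound FAM aptamer so fluorescent compounds give negative values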
# GASC-1 inh = human JMJD2C demethylase inhibition | Q9H3R0 | GST-JMJD2C(1-420) H3K9me3 demethylation, DELFIA europium | inhibition, % at 2.35 µM | 330,000 tested, 0.069% active | AID 2099;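 active = more than half of a compound's replicate wells show inhibition beyond 50%, single wells judged on their own value; inconclusive = some, but no more than half, of replicates pass 50% inhibition; inactive = no replicate passes 50% inhibition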;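 also: signal counts dimethyl H3K9 product captured on neutravidin plate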
# VLA-4 inh = inhibition in a human VLA-4 binding assay; P13612; VLA-4 expressing cells, ligand binding flow cytometry; inhibition, % (about 7 µM as worked out from the volumes in the protocol); 330,000 tested, 0.2% active; AID 2557; in the data active = inhibition above about 50%
# PREPL inhibitor = inhibitors of human prolyl oligopeptidase-like enzyme PREPL. recombinant PREPL, fluorescence polarization activity-based probe. 320,000 tested, 0.68% active. inhibition, % at 5.96 µM. Q4J6C6
# Target sequence (Q4J6C6 whole entry, looked up): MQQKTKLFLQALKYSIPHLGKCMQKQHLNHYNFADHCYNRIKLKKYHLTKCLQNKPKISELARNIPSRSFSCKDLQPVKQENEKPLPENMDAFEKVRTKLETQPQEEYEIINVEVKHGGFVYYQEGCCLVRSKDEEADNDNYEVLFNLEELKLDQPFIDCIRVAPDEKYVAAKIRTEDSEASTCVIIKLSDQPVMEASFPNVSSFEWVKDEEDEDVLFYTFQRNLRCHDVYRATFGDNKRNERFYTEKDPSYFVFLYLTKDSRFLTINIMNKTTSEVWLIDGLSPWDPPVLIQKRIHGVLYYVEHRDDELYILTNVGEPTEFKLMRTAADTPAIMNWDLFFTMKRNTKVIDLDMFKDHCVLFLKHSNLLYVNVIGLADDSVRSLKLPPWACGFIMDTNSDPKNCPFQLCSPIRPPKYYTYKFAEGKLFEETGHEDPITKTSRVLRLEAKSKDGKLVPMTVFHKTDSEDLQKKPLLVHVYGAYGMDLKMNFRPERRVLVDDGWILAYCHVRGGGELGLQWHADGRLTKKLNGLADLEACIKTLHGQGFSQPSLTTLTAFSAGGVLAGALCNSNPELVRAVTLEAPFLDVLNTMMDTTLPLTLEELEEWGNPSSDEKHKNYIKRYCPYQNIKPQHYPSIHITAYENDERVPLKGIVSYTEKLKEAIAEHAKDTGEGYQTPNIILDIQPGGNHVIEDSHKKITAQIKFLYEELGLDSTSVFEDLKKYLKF
# PREPL inh cf = confirmation of human PREPL enzyme inhibitors; recombinant PREPL, fluorescence polarization activity probe; AID 2803; 2,000 tested, 67% active; shares compounds with PREPL inhibitor; inhibition, % at 5.96 µM
# Numbers stand for hits; n = inactive; u = inconclusive; x = not tested or not shown. Rule as the data show it, unless noted: active = inhibition above about 43%; inactive = the rest.
SMILES,DSG3 Ab inh,GRK2 aptamer HTS,GASC-1 inh,VLA-4 inh,PREPL inhibitor,PREPL inh cf
COc1ccc(N2CCN(CCCNS(=O)(=O)c3c(C)noc3/C=C/N(C)C)CC2)cc1,x,n,n,n,71,n
COc1ccc2c(C=Nc3c(C)n(C)n(-c4ccccc4)c3=O)c(O)n(Cc3ccco3)c(=O)c2c1,n,n,n,n,56,n
Cc1nc2ccc([N+](=O)[O-])cc2c(=O)n1Cc1ccc(Br)cc1,n,n,n,n,n,x
Cn1cc(C=CC(=O)O)c2nccnc21,n,x,x,x,x,x
CC(=O)N1CCN(c2ccc(NCc3cccc4ccccc34)cc2)CC1,n,n,n,n,78,62
CN(CC(=O)Nc1ccc(N2CCOCC2)cc1)CC(=O)Nc1ccc(C(F)(F)F)cc1,n,n,x,n,n,x
CC(=O)N1CCN(c2ccc(NCc3ccc(C)s3)cc2)CC1,n,n,n,n,54,n
CCN(C[C@H]1N[C@@](Cc2ccccc2)(C(=O)OC)[C@H]2C(=O)N(Cc3ccccc3)C(=O)[C@@H]12)S(=O)(=O)c1ccc(C(F)(F)F)cc1,n,n,x,n,n,x
CCN(C(=O)CCN1C(=O)S/C(=C\c2ccccc2)C1=O)C1CCS(=O)(=O)C1 (stereo not drawn),u,n,n,n,45,n
CN1c2ccccc2Oc2nnc(N3CCN(Cc4ccccc4)CC3)cc21,n,n,n,n,46,n
Cc1c(CCOC(=O)c2cc([N+](=O)[O-])cc([N+](=O)[O-])c2)sc[n+]1CC(=O)c1ccc(Br)cc1,n,n,n,n,54,70
Cc1cccc(N2CCN(C(=S)Nc3ccc4nc(N5CCOCC5)cc(C)c4c3)CC2C)c1 (stereo not drawn),n,n,n,n,43.2,n
CC1=C(C(=O)N2CCOCC2)CC(CC(=O)NCc2cccc3ccccc23)C(=O)N1Cc1ccccc1 (stereo not drawn),n,x,x,x,x,x
Cc1ccc(NC(=O)COc2cccc(/C=C3\SC(=S)N(CCC(=O)O)C3=O)c2)cc1Cl,n,n,n,n,52,n
Cc1ccccc1NC(=O)Cc1nc(COC(=O)c2ccc([N+](=O)[O-])cc2)cs1,n,x,x,x,x,x
O=C(NCc1ccccc1)c1ccc2nc(-c3ccco3)c(-c3ccco3)nc2c1,n,n,n,n,61,43
CCC(=O)Nc1nc(=S)ss1,n,n,n,n,n,x
Cc1ccc(C(=O)c2coc3ccc(O)c(CN4CCN(C)CC4)c23)cc1,n,n,n,n,44,n
CCCCn1c(N)c(N(CC)C(=O)c2c(C)noc2C)c(=O)[nH]c1=O,n,n,n,n,n,x
CC(C)c1ccc(-c2nnc(SCC(=O)NC3CC3)n2C)cc1,n,n,x,n,n,x
CN(CC(=O)Nc1ccc(F)cc1)C(=O)Cn1c(=O)oc2ccccc21,n,n,n,n,n,x
Cc1[nH]n(-c2ccccc2)c(=O)c1N=Nc1cccc(C(=O)O)c1,n,n,n,n,n,x
CN(C(=O)c1cncc(Br)c1)C1C2CC3CC(C2)CC1C3 (stereo not drawn),n,n,n,n,n,x
Cc1cc(C(=O)NC(C)C2CCCO2)no1 (stereo not drawn),n,n,n,n,n,x
CCc1ccc(-c2cc(C)no2)cc1S(=O)(=O)N1CCCN(Cc2ccc(F)cc2)C1,u,n,n,n,n,x
SMILES,DSG3 Ab inh,GRK2 aptamer HTS,GASC-1 inh,VLA-4 inh,PREPL inhibitor,PREPL inh cf
CCOc1ccc(NC(=O)c2cc3ccccc3cc2OC)cc1,n,n,n,n,n,x
O=C(N/N=C/c1ccc([N+](=O)[O-])cc1)c1cc(C2CC2)[nH]n1,n,n,n,n,n,x
Cn1cccc1Cc1nnc(SCC(=O)N2CCN(c3ccccc3)CC2)n1-c1ccc(F)cc1,n,n,n,n,49,n
CN(C)c1nc(-c2ccccn2)nnc1-c1ccccc1,n,n,n,n,52,79
C[C@H](CO)N1C[C@H](C)[C@@H](CN(C)S(=O)(=O)c2ccc(F)cc2)Oc2ccc(NC(=O)Nc3ccc4c(c3)OCO4)cc2C1=O,n,n,x,n,45.2,47.8
COc1ccc(NCc2nc3ccccc3n2CCOc2ccc(C)cc2)cc1,n,n,n,n,62,60
CCOc1cc(/C=C2/SC(=S)N(CC(=O)O)C2=O)ccc1OC(=O)c1cccs1,n,n,n,n,64.8,66.8
O=C(Cn1nc(Cl)nc1Cl)c1ccc([N+](=O)[O-])cc1,n,n,n,n,n,x
N#C/C(=C\c1ccc(N2CCOCC2)c([N+](=O)[O-])c1)c1nc2ccccc2[nH]1,n,n,n,n,45.0,n
COCCN(C(=O)c1cc(-c2ccco2)nc2ccccc12)c1c(N)n(Cc2ccccc2)c(=O)[nH]c1=O,n,n,n,n,n,x
CC(C)(CO)NC(=O)CC1C(=O)NCCN1Cc1ccc(-c2ccccc2)cc1 (stereo not drawn),n,n,n,n,n,x
O=C(NCCNC(=O)c1ccc(-c2cc(Cl)ccc2Cl)o1)c1cnccn1,n,x,x,x,x,x
CCn1c2ccccc2n2c(=O)c(=O)n(CC(=O)N3CCN(c4ccccc4OC)CC3)nc12,x,n,n,n,n,x
CC(=O)[C@]1(O)Cc2c(O)c3c(c(O)c2[C@@H](O[C@H]2C[C@H](N)[C@H](O)[C@H](C)O2)C1)C(=O)c1ccccc1C3=O,x,n,n,n,66.1,85.4
Cc1ccc(CN2CC(C(=O)NC(c3nc4ccccc4[nH]3)C(C)C)CC2=O)cc1 (stereo not drawn),n,n,n,n,n,x
Cc1ccc(NC(=O)c2ccc3c(c2)C(=O)N(Cc2cccnc2)C3=O)c(C)c1,n,n,n,n,n,x
CCOc1ccccc1NC(=O)NCc1cccnc1,n,n,n,n,n,x
CCN(C(=O)CSc1nc(C)nc2sc3c(c12)CCC3)C1CCS(=O)(=O)C1 (stereo not drawn),x,n,n,n,54,n
CC[C@@H](C)[C@@H]1CN([C@@H](CN2CCC[C@H]2CN2C(N)=NC[C@H]2C(C)C)C(C)C)C(=N)N1CCc1ccc(Cl)c(Cl)c1,n,n,x,n,60,50
CCCN(c1ccccc1C(=O)O)S(=O)(=O)c1ccc2c(c1)n(C)c(=O)n2C,n,n,n,n,n,x
COc1cc(CNCc2cccs2)ccc1OCc1cccs1,n,n,n,n,n,x
O=C(Nc1ccc(Cl)cc1)Nc1ccc2c(c1)N1CCN=C1S2,n,n,n,n,58,n
CNC(=O)/C(=C\c1ccc([N+](=O)[O-])cc1)NC(C)=O,n,n,n,n,n,x
N#Cc1cccc(NC(=O)CSc2nnc(C3CC3)n2C2CC2)c1,n,n,n,n,76,n
COC(=O)C1CCN(CCCOc2ccc(CN3CCN(c4ccc([N+](=O)[O-])cc4)CC3)cc2)CC1,n,n,n,n,52.2,44.0
Cc1ccc(-n2sc3ccccc3c2=O)cc1,x,n,n,n,n,x
